This is a sample that favours compounds with a hit; in the whole collection about 2.7% have one here.
mIDH1 inhibitor – inhibitors of human mutant IDH1 R132H. 0.093% of 390,000 active. Potency, µM (series often up to 76.6 µM), most hits filed as inhibitors. O75874. IDH1-R132H enzyme, NADPH consumption, diaphorase/resazurin fluorescence; note: nearly all actives have a fitted effect of over 65% in size
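IDH1-R132H (0.5 ug/mL dispensed) in pH 7.5 Tris buffer was preincubated 30 min with compound, then given a substrate mix of 0.016 mM NADPH and 2 mM alpha-KG for 80 min at room temperature; remaining NADPH was read by diaphorase/resazurin fluorescence.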
GLP-1R inv ag – GLP-1 receptor (human) inverse agonism | Potency, µM (doses to about 38.3 µM), most hits filed as inhibitors | AID 624417 | HEK293 GLP-1R CRE-luciferase, luminescence, 24 h; GLP-1R form is constitutively active | P43220 | 1.6% of 410,000 active; note: nearly all actives have a fitted effect of over 55% in size
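qHTS in 1536-well format: reporter HEK293 cells expressing constitutive GLP-1R activity in DMEM + 10% Nu serum, 24 hr with compounds at 37 deg C, luminescence read after 12 min with detection reagent.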
GLP1R cytotox – cytotoxicity counter-screen for GLP-1 receptor inverse agonists. 0.13% of 410,000 active. HEK293 cAMP-luciferase reporter cells, luminescence, 24 h. Potency, µM (doses to about 38.3 µM), usual class: inhibitors. AID 624418;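 note: loss of luciferase light is scored as toxicity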
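Step one: seed cells (200 cells/uL, DMEM with 10% Nu serum, 1% pen-strep). Step two: 12-hour incubation at 37 deg C. Step three: pin 23 nL compound, incubate 24 hr. Step four: add luciferase reagent, read luminescence 12 min later.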
GLP-1R agonist – activates the human GLP-1 receptor. AID 624172. Potency, µM (doses to about 45.6 µM), usual class: activators. HEK293 GLP-1R CRE-luciferase, luminescence, 4-6 h; cells express a hypersensitive GLP-1R form. 0.007% of 380,000 active. P43220
TrxR1 substrate – rat thioredoxin reductase 1 substrate activity; O89049; purified TrxR1 substrate turnover, NADPH consumption readout; Potency, µM (titrated, usually from 114 µM); 0.01% of 390,000 active; AID 588456; note: nearly all actives have a fitted effect of over 50% in size
Target sequence (O89049 whole entry, looked up): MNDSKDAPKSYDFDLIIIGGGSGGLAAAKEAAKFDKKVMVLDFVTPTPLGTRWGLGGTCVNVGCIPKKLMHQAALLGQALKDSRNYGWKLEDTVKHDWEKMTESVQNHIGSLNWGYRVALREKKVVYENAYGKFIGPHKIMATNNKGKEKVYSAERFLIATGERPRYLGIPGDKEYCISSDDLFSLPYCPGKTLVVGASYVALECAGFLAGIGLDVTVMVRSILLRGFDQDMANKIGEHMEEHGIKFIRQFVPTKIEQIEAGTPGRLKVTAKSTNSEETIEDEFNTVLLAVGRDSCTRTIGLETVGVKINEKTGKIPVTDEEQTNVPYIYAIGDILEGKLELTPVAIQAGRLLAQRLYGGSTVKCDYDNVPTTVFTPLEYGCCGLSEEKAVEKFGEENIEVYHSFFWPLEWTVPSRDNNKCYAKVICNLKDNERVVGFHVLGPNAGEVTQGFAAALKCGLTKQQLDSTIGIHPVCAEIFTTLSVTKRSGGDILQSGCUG
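Rat TrxR1, dispensed at 90 nM, was prereduced with 400 uM NADPH (final) for 5 min at ~22 deg C, then incubated with compound 15 min before 400 uM selenite. A first-read NADPH fluorescence drop versus no-compound background flagged substrates.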
TrxR1 inh – rat TrxR1 inhibition | recombinant rTrxR1, NADPH fluorescence consumption, selenite substrate | Potency, µM (titrated, usually from 114 µM), most hits filed as inhibitors | 1% of 390,000 active | AID 588453; note: nearly all actives have a fitted effect of over 65% in size
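Rat TrxR1 (90 nM in the dispensed reagent) was pre-reduced with 400 uM NADPH for 5 min at room temperature, then incubated with compound for 15 min. After 400 uM selenite was added, NADPH fluorescence (Ex 340/Em 450 nm) was followed for 8 min.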
Numbers stand for hits; [ ] = another dose, or the depositor's remark. Calls come from the whole dose curve; as a rule, active = well fitted curve in the direction sought with a large enough effect; inconclusive = small, poorly fitted or top-dose-only effect, or another doubt; inactive = no such curve, though single readings can be large; an effect the other way counts as inactive or inconclusive.

Screening CS(=O)(=O)N1CCN(/[N+]([O-])=N/Oc2ccc([N+](=O)[O-])cc2[N+](=O)[O-])CC1 (tested in a mixture with another compound) returned TrxR1 substrate inactive and TrxR1 inh 11.2µM.
Screening Cc1ccc(S(=O)(=O)NCC2(c3ccccc3)CCN(C)CC2)cc1 returned mIDH1 inhibitor inactive, GLP-1R inv ag inconclusive, GLP1R cytotox inactive, GLP-1R agonist inactive, TrxR1 substrate inactive and TrxR1 inh inactive.
Screening C=CCCN(C(CC(C)C)C(=O)OC)S(=O)(=O)c1ccccc1Br (configuration not stated) returned mIDH1 inhibitor inactive, GLP-1R inv ag inconclusive, GLP1R cytotox inactive, GLP-1R agonist inactive, TrxR1 substrate inactive and TrxR1 inh inactive.
C=CCNC(=O)c1onc(CSc2cccc(Cl)c2)c1C(=O)O was read as mIDH1 inhibitor inactive, GLP-1R inv ag inconclusive, GLP1R cytotox inactive, GLP-1R agonist inactive, TrxR1 substrate inactive and TrxR1 inh inactive.
`Cc1cc(C)c2nc(N(CCN(C)C)C(=O)c3ccc(S(=O)(=O)N(C)CC4CCCO4)cc3)sc2c1` (configuration not stated) gave mIDH1 inhibitor inactive, GLP-1R inv ag 10µM, GLP1R cytotox inactive, GLP-1R agonist inactive, TrxR1 substrate inactive and TrxR1 inh inactive.
For CC(C)c1ccc(Nc2ncnc3c2c(-c2ccccc2)cn3-c2ccccc2)cc1 the results were mIDH1 inhibitor inactive, GLP-1R inv ag inactive, GLP1R cytotox inactive, TrxR1 substrate inactive and TrxR1 inh inactive.
For COc1cccc(NC(=O)N2CCN(c3cccc(C)c3)C(C)C2)c1 (configuration not stated) the results were mIDH1 inhibitor inactive, GLP-1R inv ag 10µM, GLP1R cytotox inactive, GLP-1R agonist inactive, TrxR1 substrate inactive and TrxR1 inh inactive.
`CCN1CCN(c2cc(C)c3cc(NC(=S)N4CCOCC4)ccc3n2)CC1` gave mIDH1 inhibitor inactive, GLP-1R inv ag inconclusive, GLP1R cytotox inconclusive, GLP-1R agonist inactive, TrxR1 substrate inactive and TrxR1 inh inactive.
For COc1ccc(CN(C)C(c2ccccc2)c2nnnn2-c2ccccc2C)c(OC)c1C (configuration not stated) the results were mIDH1 inhibitor inactive, GLP-1R inv ag 10µM, GLP1R cytotox inactive, GLP-1R agonist inactive, TrxR1 substrate inactive and TrxR1 inh inactive.
`CC(C)OC(=O)/C(=C\c1ccccc1)NC(=O)c1ccccc1` gave mIDH1 inhibitor inactive, GLP-1R inv ag inactive, GLP1R cytotox inactive, GLP-1R agonist inactive, TrxR1 substrate inactive and TrxR1 inh inactive.
For COc1cc2c(cc1OC)C1=C(C#N)COCN1CC2 the results were mIDH1 inhibitor inactive, GLP-1R inv ag inactive, GLP1R cytotox inactive, GLP-1R agonist inactive, TrxR1 substrate inactive and TrxR1 inh 13µM.
Screening CS(=O)(=O)N1CCN(/[N+]([O-])=N/Oc2ccc([N+](=O)[O-])cc2[N+](=O)[O-])CC1 returned TrxR1 substrate inactive and TrxR1 inh 8.91µM.
For CCOc1cc(/C=N/NS(=O)(=O)c2ccccc2)ccc1OS(=O)(=O)c1ccc(C)cc1 the results were mIDH1 inhibitor inactive, GLP-1R inv ag 8.91µM, GLP1R cytotox inactive, GLP-1R agonist inactive, TrxR1 substrate inactive and TrxR1 inh inactive.
O=C(Cn1nc(-c2ccccc2)c2c(c1=O)CCCC2)Nc1ccc(F)c(Cl)c1 was read as mIDH1 inhibitor inactive, GLP-1R inv ag inactive, GLP1R cytotox inactive, TrxR1 substrate inactive and TrxR1 inh inactive.
`CCOc1ccc(S(=O)(=O)n2cc(-c3ccc(F)cc3)c(N)n2)cc1` gave mIDH1 inhibitor inactive, GLP-1R inv ag inconclusive, GLP1R cytotox inactive, GLP-1R agonist inactive, TrxR1 substrate inactive and TrxR1 inh inactive.
`COc1ccccc1NC(=O)CSc1n[nH]c(Cc2ccccc2)n1` gave mIDH1 inhibitor inactive, GLP-1R inv ag inactive, GLP1R cytotox inactive, GLP-1R agonist inactive, TrxR1 substrate inactive and TrxR1 inh inactive.
Screening CCc1c(C)sc2c1CCN(C(=O)Nc1cc(OC)c(OC)c(OC)c1)C2c1ccccc1 (configuration not stated) returned mIDH1 inhibitor inactive, GLP-1R inv ag 10µM, GLP1R cytotox inactive, TrxR1 substrate inactive and TrxR1 inh inactive.
